Some of the results follow. Results filed as inconclusive are left out. Active and inactive are the calls of the source. The call rests on the fitted dose curve; in most records, active means well fitted inhibition curve with a large enough effect; inconclusive means small, poorly fitted or top-dose-only effect; inactive means flat fitted curve, though single readings scatter.
Target: Alanine aminotransferase 2 (Homo sapiens) (UniProt Q8TD30)
Test: Confirmatory qHTS assay for inhibitors of Glutamate pyruvate transaminase 2 (GPT2)
Conditions: GPT2 enzyme, coupled Amplex Red pyruvate fluorescence
Procedure: Assay Provider: Zhenghe John Wang Ph.D. Case Western Reserve University, Cleveland OH Glutamate pyruvate transaminase 2 (GPT2) catalyzes the reversible transamination of glutamate and pyruvate to provide a-ketoglutarate and alanine. We have optimized an assay for GPT2 enzymatic activity that couples pyruvate formation to detection of fluorescence using an established pyruvate oxidase/horseradish peroxidase / Amplex Red system. Screening conditions were 250uM a-KG, 2mM L-alanine, and 0.006 ng/uL GPT2 in 4 uL of solution; 2 uL of Amplex reaction mix (outlined below) were added so that final concentrations of Amplex reagents in 6 uL were 0.2mM ThPP, 0.2U/mL PO, 1 U/mL HRP, and 15 uM Amplex.
NOTE: The volume of GPT2 in the system depended on the activity of it. The activity could be different in every batch. Batch testing the GPT2 activity was done prior to the assay. Full plate assay with automation as the following protocol: 1. Dispense 2ul of GPT2 enzyme (0.012 ng/ul) into columns 3-48, 2ul of GPT2 buffer (ddH2O with 110mM KCl, 10mM NaCl, 2mM MgCl2, 20mM HEPEs, 0.01% tween-20, 0.1% BSA, 5mM DTT ) into columns 1-2 as a positive control. 2. […] Read at Tecan: Excitation filter 560(10) nm, Emission filter 590 (10) nm Reagents preparation: 1. […]

Alanine aminotransferase 2 (Homo sapiens), sequence (Q8TD30 whole entry, looked up): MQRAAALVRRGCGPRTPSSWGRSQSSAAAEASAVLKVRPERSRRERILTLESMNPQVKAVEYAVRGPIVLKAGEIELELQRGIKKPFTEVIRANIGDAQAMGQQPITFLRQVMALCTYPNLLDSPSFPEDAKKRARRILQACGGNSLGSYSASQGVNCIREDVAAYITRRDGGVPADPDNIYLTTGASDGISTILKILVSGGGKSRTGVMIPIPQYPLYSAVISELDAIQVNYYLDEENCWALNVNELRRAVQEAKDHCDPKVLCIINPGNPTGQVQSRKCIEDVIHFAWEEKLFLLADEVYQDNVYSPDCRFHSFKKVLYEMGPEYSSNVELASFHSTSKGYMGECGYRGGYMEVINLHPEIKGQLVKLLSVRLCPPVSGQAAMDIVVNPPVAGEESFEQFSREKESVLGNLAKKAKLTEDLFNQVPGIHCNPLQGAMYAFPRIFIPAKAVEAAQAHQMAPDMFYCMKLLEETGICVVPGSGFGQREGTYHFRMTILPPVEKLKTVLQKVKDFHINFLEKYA

SMILES	Potency
CN1CCOc2c(C(=O)NCCN3CCNC3=O)cc(Nc3cccnc3)cc21	4.98 µM (active)
CNC(=O)c1ccccc1Nc1nc(Nc2ccc(N3CCOCC3)cc2OC)ncc1Cl	1.72 µM (active)

— PubChem BioAssay AID1671187 (National Center for Advancing Translational Sciences (NCATS), 2021)
